{"source": "the supplement of paper PMC9023506", "note": "Counter-ions that a name gives are not always drawn.", "data": [{"system": "Danio rerio larvae (5 dpf)", "experiment": "optomotor response to red moving lines, difference vs DMSO (percentage points (treated minus DMSO)); higher = more of the behaviour than the DMSO vehicle control", "settings": "10 µM; exposure time: 3 h pre-incubation + 3 h imaging", "procedure": "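5-dpf wild-type zebrafish larvae were imaged in 96-well plates. They were treated with 190 Tocris FDA-approved drugs at 10 µM (1 µl/ml DMSO) for 3 h before and 3 h during imaging at 28.5 °C, 48 larvae per drug. Automated image analysis gave % time moving and optomotor responses. Values are drug group mean minus DMSO vehicle mean (n=844), in percentage points, for 10 behaviours.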", "values": [{"smiles": "CC[C@@H](C(N)=O)N1CCCC1=O", "note": "[Levetiracetam]", "optomotor response to red moving lines": 0.251}, {"smiles": "C=C1C[C@@H]2[C@H](CC[C@]3(C)C(=O)CC[C@@H]23)[C@@]2(C)C=CC(=O)C=C12", "note": "[Exemestane]", "optomotor response to red moving lines": 6.78}, {"smiles": "CC(C)C[C@H]1C(=O)N2CCC[C@H]2[C@]2(O)O[C@](NC(=O)[C@@H]3C=C4c5cccc6[nH]c(Br)c(c56)C[C@H]4N(C)C3)(C(C)C)C(=O)N12", "note": "[Bromocriptine mesylate]", "optomotor response to red moving lines": -29}, {"smiles": "C=CCN1C[C@H](C(=O)N(CCCN(C)C)C(=O)NCC)C[C@@H]2c3cccc4[nH]cc(c34)C[C@H]21", "note": "[Cabergoline]", "optomotor response to red moving lines": -3.05}, {"smiles": "N[C@@H]1C[C@H]1c1ccccc1", "note": "[Tranylcypromine hydrochloride]", "optomotor response to red moving lines": 12.9}, {"smiles": "COc1cc2c(cc1OC)C1CC(=O)C(CC(C)C)CN1CC2", "note": "(stereo unspecified) [Tetrabenazine]", "optomotor response to red moving lines": -1.77}, {"smiles": "COc1ccc(C(CN(C)C)C2(O)CCCCC2)cc1", "note": "(stereo unspecified) [Venlafaxine hydrochloride]", "optomotor response to red moving lines": 18.8}, {"smiles": "CN1C[C@H](C(=O)N[C@]2(C)O[C@@]3(O)[C@@H]4CCCN4C(=O)[C@H](Cc4ccccc4)N3C2=O)C[C@@H]2c3cccc4[nH]cc(c34)C[C@H]21", "note": "[Dihydroergotamine mesylate]", "optomotor response to red moving lines": 11.5}, {"smiles": "CC(O)(CS(=O)(=O)c1ccc(F)cc1)C(=O)Nc1ccc(C#N)c(C(F)(F)F)c1", "note": "(stereo unspecified) [Bicalutamide]", "optomotor response to red moving lines": -10.4}, {"smiles": "CCN(C)C(=O)Oc1cccc([C@H](C)N(C)C)c1", "note": "[Rivastigmine tartrate]", "optomotor response to red moving lines": -8.95}, {"smiles": "O=c1[nH]c2ccccc2n1C1CCN(CCCC(c2ccc(F)cc2)c2ccc(F)cc2)CC1", "note": "[Pimozide]", "optomotor response to red moving lines": -0.227}]}]}
